The results in this text go back to ChEMBL document CHEMBL3433997, “St. Jude Leishmania screening dataset” (2016).

What all share (assay type): functional
Test [1] addresses Solute carrier family 2, facilitated glucose transporter member 1 (Homo sapiens) (UniProt P11166). Nature of the test: ST_JUDE_LEISH: Cytotoxicity at 2uM final concentration against transgenic Leishmania Mexicana promastigotes LmGLUT1 that are glucose transport deficient and complemented with the human glucose transporter GLUT1. Activity is measured by DNA content using SYBR green in vitro.

Test [2] addresses Hexose transporter 1 (Plasmodium falciparum) (UniProt O97467). Nature of the test: ST_JUDE_LEISH: Cytotoxicity at 2uM final concentration against transgenic Leishmania Mexicana promastigotes LmPfHT that are glucose transport deficient and complemented with the Plasmodium falciparum hexose transporter. Activity is measured by DNA content using SYBR green in vitro.
Test [3] deals with Glucose transporter (Leishmania mexicana) (UniProt O61059). Nature of the test: ST_JUDE_LEISH: Cytotoxicity at 2uM final concentration against transgenic Leishmania Mexicana promastigotes LmGT2 that are glucose transport deficient and complemented with the L. Mexicana glucose transporter 2. Activity is measured by DNA content using SYBR green in vitro.

Sequence of Solute carrier family 2, facilitated glucose transporter member 1 (Homo sapiens) (P11166 whole entry): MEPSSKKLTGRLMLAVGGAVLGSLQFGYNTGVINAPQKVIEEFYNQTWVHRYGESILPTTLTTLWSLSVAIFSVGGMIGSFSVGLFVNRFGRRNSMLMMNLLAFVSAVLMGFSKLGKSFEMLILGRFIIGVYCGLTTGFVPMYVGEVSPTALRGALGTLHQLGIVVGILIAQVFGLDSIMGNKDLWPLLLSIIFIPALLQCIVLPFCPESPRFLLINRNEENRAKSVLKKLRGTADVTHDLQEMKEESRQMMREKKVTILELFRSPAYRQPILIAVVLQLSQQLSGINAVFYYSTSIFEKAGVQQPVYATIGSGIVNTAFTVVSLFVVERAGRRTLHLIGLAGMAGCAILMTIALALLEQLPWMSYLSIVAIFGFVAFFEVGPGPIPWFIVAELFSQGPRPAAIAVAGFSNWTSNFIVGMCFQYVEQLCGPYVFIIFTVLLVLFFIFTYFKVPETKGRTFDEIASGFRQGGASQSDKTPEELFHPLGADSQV

Take `CN1CCC(NCc2cccc(-c3ccc(S(=O)(=O)NCCc4ccccn4)cc3)c2)CC1`: the inhibition was 3.76% in test [1], 2.04% in test [2] and -2.17% in test [3].
Regarding `N=c1ccn(CC(=NO)c2ccc(Cl)c(Cl)c2)cc1`, the results for the inhibition in test [1], in test [2] and in test [3] were 0.09%, 2.8% and 0.32%, respectively.
The corresponding values for `Cc1cc(NC(=O)Nc2ccc3sccc3c2)c2ccccc2n1` are 2.24%, 2.66% and 0.53%.
`O=C(NC1CCN(Cc2ccccc2)CC1)c1cccc(-c2nc3ccc(Cl)cc3[nH]2)c1`: the inhibition in test [1] was 1.15%; in test [2], 2.61%; in test [3], 2.94%.
The corresponding values for `COc1cccc(Cc2cnc3nc(N)nc(N)c3c2C)c1` are 2.99%, 1.68% and 3.44%.
With `O=C(c1cccc(-c2ccc(-c3nc4cc(F)ccc4[nH]3)s2)c1)N1CCCCC1CN1CCC(O)C1` (stereo not given), the inhibition in test [1] was determined as 2.59%; in test [2] it was 1.6%; in test [3], 1.75%.
For the compound `N=C(N)NCCN(Cc1ccccc1)c1ccc(Cl)cc1`, the values for the inhibition in test [1], in test [2] and in test [3] were 1.36%, -0.96% and 1.25%, respectively.
The corresponding values for `O=[N+]([O-])c1cccc(CNCC2CCN(Cc3ccc(-c4ccccc4)cc3)CC2)c1` are 3.06%, 2.39% and 0.56%.
As to `O=C(/C=C/c1ccc(Cl)c(Cl)c1)N1CCC(NCc2ccc3[nH]ccc3c2)CC1`, the inhibition is 4.05% in test [1], 4.06% in test [2] and 0.76% in test [3].
For `NC1=NC(c2ccccc2)(c2ccccc2)C(=O)N1CCCCc1ccccn1` the same measures were -0.54%, -0.95% and -2.5%.
The corresponding values for `CC(=O)Nc1ccc(C(=O)NC2CCN(c3ccnc4cc(Cl)ccc34)CC2)cc1` are 0.22%, 1.09% and 1.09%.
Turning to `COc1cc2c(=O)c(Cc3ccc(Cl)cc3)c(C)[nH]c2cc1F`, the inhibition in test [1] is 2.09%; in test [2], 3.31%; in test [3], 0.73%.
Turning to `CCNc1cc(C(=O)N[C@@H](Cc2ccccc2)[C@H](O)CNCCc2cccc3ccccc23)cc(N2CCCC2=O)c1`, the inhibition in test [1] is -0.63%; in test [2], -0.02%; in test [3], -1.96%.
For `O=C(CCc1c[nH]cn1)Nc1cccc(-c2cccc(-c3nc4cc(C(F)(F)F)ccc4[nH]3)c2)c1` the same measures were -0.34%, 0.58% and 0.79%.
For `CCCCCc1ccc(N2C(N)=NC(N)=NC2(C)C)cc1` the same measures were 3.51%, 2.87% and 4.35%.
For `O=C(Nc1cccc(CN2CCCN(Cc3ccsc3)CC2)c1)c1cc2ccccc2s1` the same measures were 1.11%, 0.58% and -0.93%.
Take `CN(C)CCCOc1ccc(CN2CC[C@H](NC(=O)c3ccc(Cl)c(Cl)c3)C2)cc1Cl`: the inhibition in test [1] worked out at 13.3%; in test [2], 10.7%; in test [3], 8.69%.
The corresponding values for `Cc1cc2cc(/C=C/C(=O)NC3CCC(CCN4CCc5ccc(C#N)cc5CC4)CC3)ccc2[nH]1` (stereo not given) are 9.08%, 7.95% and 8.66%.
For `CC(C)C[C@H](NC(=O)c1ccc(OCCN2CCOCC2)cc1)C(=O)N[C@H](/C=N/N1CC(=O)NC1=O)CCc1ccccc1` the same measures were 3.3%, 4.15% and 2.88%.
For `Cc1c(F)cc(C(=O)NC2CC2)cc1-c1ccc2c(cnn2S(=O)(=O)c2ccc(F)c(F)c2)c1` the same measures were 5.87%, 5.31% and 5.54%.
Turning to `Cc1ccc(Oc2ccccc2NC(=O)CCc2nc3ccccc3c(=O)[nH]2)cc1`, the inhibition in test [1] is 0.1%; in test [2], 0.95%; in test [3], 2.88%.
For `Oc1ccc(CCCNc2nc(NCc3ccccc3-c3ccccc3)nc(N3CCNCC3)n2)cc1` the same measures were -0.81%, -2.76% and 1.36%.
Turning to `Cc1ccc(CNC(=O)[C@H](CCCN)Nc2nc(NCC3CCCCC3)ncc2C)cc1`, the inhibition stood at 3.55% in test [1], 2.8% in test [2] and 2.97% in test [3].
For `CN(C)CCCOc1cccc(NC(=O)Nc2ccc(-c3ccccc3)cc2)c1` the same measures were -1.01%, -1.23% and -3.41%.
As to `Cc1ccccc1C1CCN(C2CCC(NC(=O)/C=C/c3ccc4c(c3)OC(F)(F)O4)CC2)CC1` (stereo not given), the inhibition amounted to 0.14% in test [1], 5.21% in test [2] and 2.92% in test [3].
For `Cc1cccc2nc(-c3cccc(-c4ccc(NC(=O)COC(C)C)cc4)c3)[nH]c12` the same measures were -3.18%, 0.45% and -2.12%.
The corresponding values for `O=C(CC(=O)C(F)(F)F)c1ccc2c(c1)OCO2` are 1.45%, 1.74% and 2.14%.
Consider `CCCc1cc(C)ccc1OCCCON1C(NC(=O)OCC)=NC(NC(=O)OCC)=NC1(C)C`, for which the inhibition was -0.11% in test [1], 1.76% in test [2] and -0.57% in test [3].
For `Cc1[nH]c(C)c(-c2ccc(-c3ccc(OC(F)(F)F)cc3)cc2)c(=O)c1Br` the same measures were 2.4%, 4.25% and 3.37%.
The corresponding values for `O=C(Nc1nc(-c2ccccn2)cs1)c1ccccc1COc1ccccc1` are -2.49%, 1.21% and -1.57%.
The corresponding values for `C#CCCOc1ccc2ccccc2c1CNCCCCCCNCc1c(OCCC#C)ccc2ccccc12` are -1.76%, 3.36% and -0.13%.
On to `COc1ccccc1CN1CCC(NC(=O)c2ccc(-c3cccc(C(F)(F)F)c3)s2)CC1`, for which the inhibition is 3.7% in test [1], 4.38% in test [2] and -4.28% in test [3].
On to `COc1ccccc1CN1CCC(NC(=O)c2ccc(-c3ccc(N(C)C)cc3)s2)CC1`, for which the inhibition in test [1] came to 9.96%; in test [2], 12.6%; in test [3], 8.12%.
For `COCCCn1c(=N)c(C(=O)NCCc2ccc(OC)cc2)cc2c(=O)n3cccc(C)c3nc21` the same measures were 4.69%, 5.42% and 8.16%.
For `O=S(=O)(Nc1cccc(CCN2CCC(N3CCCCC3)CC2)c1)c1cccc2ccccc12` the same measures were 4.59%, 2.76% and 3.28%.
`COc1ccc(CC2(c3ccc(F)cc3)N=C(N)N(CCCc3ccc4c(c3)OCO4)C2=O)cc1` (stereo not given): the figures for the inhibition in test [1], in test [2] and in test [3] were 4%, 5.58% and 5.39%, respectively.
The corresponding values for `Cc1ccccc1C1CCN(C2CCC(NC(=O)/C=C/c3ccc(C#N)cc3)CC2)CC1` (stereo not given) are 3.43%, 4.49% and 5.03%.
In the case of `OC[C@H](Nc1nc(C(Oc2ccccc2)c2ccccc2)nc2[nH]ncc12)c1ccccc1` (stereo not given in full), the inhibition stood at 7.13% in test [1], 4.93% in test [2] and 4.96% in test [3].
For the compound `CC(=O)CC(=O)N1CCN(c2ccccc2)CC1`, the results for the inhibition in test [1], in test [2] and in test [3] were -0.36%, -0.81% and -0.35%, respectively.
The corresponding values for `CN(C)c1ccc2nc(N)nc(N)c2c1Cl` are 3.29%, 3.16% and 3.5%.
As to `CC[C@H]1CN(Cc2ccccc2Br)CC[C@H]1CCCc1ccnc2ccc(O)cc12`, the inhibition came out at 3.62% in test [1], 5.03% in test [2] and 2.43% in test [3].
The corresponding values for `CN1CCN(CC(=O)Nc2cccc(-c3ccc(-c4nc5cc(C(F)(F)F)ccc5[nH]4)cc3)c2)CC1` are 0.96%, 0.81% and 1.35%.
For `Cc1ccc(Nc2nc(C)cc(NC3CCCC3)n2)cc1` the same measures were 29.3%, 19.7% and 10.8%.
The corresponding values for `Cc1ccc(NC(=O)c2ccc(Cl)cc2)cc1-c1ccc(C(=O)Nc2ccncc2)cc1` are -1.61%, 1.31% and 0.29%.
On to `N=c1n(Cc2ccc(Cl)cc2)c2ccccc2n1CC(O)c1ccc(Cl)c(Cl)c1` (stereo not given), for which the inhibition in test [1] was 0.04%; in test [2] it was 1.87%; in test [3], -1.55%.
For `CN(C)CCCn1cncc1-c1ccc2ncnc(Nc3ccc(OCc4ccccc4)cc3)c2c1` the same measures were 4.09%, 6.87% and 7.01%.
The corresponding values for `O=C(NC1CCN(Cc2ccccc2O)C1)c1cccc(C(F)(F)F)c1` (stereo not given) are 0.25%, 0.49% and -9.49%.
The corresponding values for `CN(C1CCC(NC(=O)/C=C/c2ccccc2)CC1)C1CC2(CCN(C(=O)OC(C)(C)C)CC2)c2ccccc21` (stereo not given) are 9.97%, 5.58% and 6.01%.
Regarding `O=C(Nc1ccc(-c2ccccc2)s1)N[C@H]1CCN(Cc2ccc(OCCCN3CCCCC3)cc2)C1`, the inhibition in test [1] was 0.93%; in test [2] it was 1.34%; in test [3], 2.81%.
For `COc1cc2nc(N3CCC(CNC(=O)c4ccc(-c5ccc(-c6noc(C)n6)cc5)cc4)CC3)nc(N)c2cc1OC` the same measures were 64.1%, 45.5% and 41.6%.

In general, inhibition refers to the relative decrease from the control value, in per cent.
